Results on 15 compounds are retold here after PubChem BioAssay.

Test [1] has as its system Wnt5a (protein binding on small-molecule microarray). As to the kind of experiment: small molecules binding Wnt5a protein – biophysical, small-molecule microarray, 635/667 nm fluorescence, primary screen (AID 1142).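 Note: fluorescence read at 667 nm with signal to noise per printed feature.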 Conditions: 635 nm fluorescence, higher = more signal.
Test [2] is described as follows: ATP-based viability of Huh7 replicon cells – cell-based, CellTiter-Glo luminescence, basal, 48 h, cytotoxicity control for HCV replication inhibitor project, primary screen (AID 1143).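 Note: Huh7 hepatoma cells carrying a hepatitis C replication reporter with no stimulus; test concentration not given here.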 Conditions: higher = more signal, called active from +8 up or from −8 down. Background: In antiviral work, replicon cells carry a viral genome segment that copies itself.
A short description of test [3]: Pseudomonas biofilm growth suppression – PAO1 strain, BacTiter-Glo luminescence, LB-PBS, primary screen (AID 1144). Conditions: P. aeruginosa PAO1 biofilm, 12 h, higher = more signal.
The nature of test [4]: basal CRE-LacZ reporter activity in PC12 – cell-based, unstimulated, primary screen (AID 1145). Conditions: no forskolin, luminescence, 4.5 h, higher = more signal, called active from +8 up or from −8 down.
Test [5] in a line: forskolin-driven CRE-LacZ activity in PC12 – cell-based, CRE-LacZ reporter, forskolin-stimulated, primary screen (AID 1146).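 Note: PC12 cells with 6xCRE LacZ reporter stimulated by forskolin 10 µM; beta-galactosidase reporter signal reflecting CREB driven transcription.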 Particulars: luminescence, 4.5 h, higher = more signal, called active from +8 up or from −8 down.
Test [6] concerns the target Streptavidin (Streptomyces avidinii) (UniProt P22629). As to the kind of experiment: compounds binding control protein streptavidin – biophysical, small-molecule microarray, 635/667 nm fluorescence, artefact control for SMM compound annotation, primary screen (AID 1147).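 Note: signal reflects streptavidin binding to arrayed compounds as a control protein.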 Particulars: higher = more signal.
The nature of test [7]: probe aInhba binding on compound microarray – biochemical, small-molecule microarray, 635/667 nm fluorescence, primary screen (AID 1148).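 Note: score merges 667nm spot fluorescence with signal-to-noise for antibody binding to printed compounds.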 Conditions: higher = more signal.
The target of test [8] is Torsin-1A (Homo sapiens) (UniProt O14656). As to the kind of experiment: TOR1A wild-type binding on microarray – cell lysate, small-molecule microarray, lysate, 635/667 nm, primary screen (AID 1149). Conditions: COS7 hTOR1A-WT lysate, 635 nm fluorescence, higher = more signal.
Torsin-1A (Homo sapiens), sequence (O14656 whole entry, looked up): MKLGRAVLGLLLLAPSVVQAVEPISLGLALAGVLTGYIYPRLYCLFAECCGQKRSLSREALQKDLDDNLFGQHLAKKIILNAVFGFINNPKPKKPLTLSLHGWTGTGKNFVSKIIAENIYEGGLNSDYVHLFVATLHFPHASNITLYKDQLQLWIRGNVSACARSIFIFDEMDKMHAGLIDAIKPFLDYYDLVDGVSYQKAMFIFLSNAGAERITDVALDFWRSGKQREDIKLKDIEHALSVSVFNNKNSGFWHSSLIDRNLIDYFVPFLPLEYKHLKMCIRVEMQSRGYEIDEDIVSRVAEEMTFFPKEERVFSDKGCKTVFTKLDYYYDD
The target is the same in test [9]. The experiment in a line: torsin A mutant lysate binding on microarrays – cell lysate, small-molecule microarray, COS7 lysate, 635/667 nm fluorescence, primary screen (AID 1150).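 Note: score pools 667 nm emission and signal to noise measuring lysate protein binding.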 Conditions: COS7 hTOR1A mutant lysate, 635 nm fluorescence, higher = more signal.
In test [10] the test system is Sonic hedgehog protein (Shh). As to the kind of experiment: Sonic hedgehog microarray binding compounds – biochemical, small-molecule microarray, 635/667 nm fluorescence, primary screen (AID 1151).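 Note: Shh protein binding to compounds spotted on small-molecule microarray slides; score combines spot fluorescence intensity with signal-to-noise across triplicate slides.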 Conditions: 635 nm fluorescence, higher = more signal.

The source made the active and inactive calls. Unless noted, the rule behind the calls is not given here.

Streptavidin (Streptomyces avidinii), sequence (P22629 whole entry, looked up): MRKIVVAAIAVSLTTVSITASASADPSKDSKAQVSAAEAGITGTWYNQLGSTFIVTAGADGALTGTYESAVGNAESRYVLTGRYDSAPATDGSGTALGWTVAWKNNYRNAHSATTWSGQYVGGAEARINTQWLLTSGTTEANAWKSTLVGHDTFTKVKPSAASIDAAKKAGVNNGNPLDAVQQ

`[N-]=[N+]=NCc1ccccc1[C@@H]1OC(c2ccc(OCCCO)cc2)=N[C@]1(CCS(=O)(=O)c1ccccc1)C(=O)O`: the composite z-score in test [1] was 0.132; in test [6], 0.659; in [7], -0.0589; with Torsin-1A (Homo sapiens) [8] it was 0.134; with Torsin-1A (Homo sapiens) [9], 1.09; in test [10], -1.42. Further, the z-score was 0.0514 (inactive) in [2], -0.127 (inactive) in test [3], 1.06 (inactive) in [4] and -0.0084 (inactive) in [5].

As to `COc1cc2c(cc1O)C(c1cccs1)N(Cc1cc3c(cc1Br)OCO3)CC2` (stereo not given), the composite z-score in test [1] is 0.594; in test [6], 2.07; in [7], 0.0268; in the test with Torsin-1A (Homo sapiens) [8] it was 0.835; with Torsin-1A (Homo sapiens) [9], 1.16; in test [10], 0.305. For the same compound, the z-score is -4.04 (inactive) in [2], 0.582 (inactive) in [3], 0.0924 (inactive) in [4] and 0.726 (inactive) in [5].

Take `C=CC[C@H](OC(=O)Nc1ccc(SC)cc1)c1ccc(O)c2ccccc12`: the composite z-score is 0.336 in test [1]; 1.61 in test [6]; -0.101 in test [7]; 0.557 in the test with Torsin-1A (Homo sapiens) [8]; 0.465 with Torsin-1A (Homo sapiens) [9]; 1.76 in test [10]. The z-score is -6.78 (inactive) in test [2], -0.921 (inactive) in [3], 4.1 (inactive) in test [4] and 3.2 (inactive) in test [5].

Consider `CCCCC=C[C@@H](NC(=O)OCc1ccccc1Cl)c1ccccc1`, for which the composite z-score in [1] was 1.45; in test [6], 0.484; in test [7] it was 0.592; with Torsin-1A (Homo sapiens) [8], -0.266; in the test with Torsin-1A (Homo sapiens) [9], 0.665; in [10], 0.62. Also, the z-score is -0.392 (inactive) in test [2], -0.146 (inactive) in test [3], 0.394 (inactive) in test [4] and 1.02 (inactive) in test [5].

Consider `C=C[C@H]1C(C(=O)OCC)=CC[C@@H](c2ccccc2)N1S(=O)(=O)c1ccc(C)cc1`, for which the composite z-score stood at 0.197 in [1]; 0.767 in [6]; 0.13 in test [7]; 0.683 in the test with Torsin-1A (Homo sapiens) [8]; 0.508 with Torsin-1A (Homo sapiens) [9]; 0.056 in test [10]. Besides, the z-score in test [2] is -4.68 (inactive); in test [3] it was -0.376 (inactive); in test [4], -0.0137 (inactive); in test [5] it was 0.299 (inactive).

Regarding `COc1ccc(C#Cc2ccc3c(c2)[C@]2(C(=O)N3)[C@H](C(=O)O)[C@H]3C(=O)O[C@H](c4ccccc4)[C@H](c4ccccc4)N3[C@@H]2c2ccc(O)cc2)cc1`, the composite z-score in test [1] is 0.0637; in [6] it was -0.31; in test [7], -0.0313; in the test with Torsin-1A (Homo sapiens) [8], 0.269; with Torsin-1A (Homo sapiens) [9] it was 0.578; in [10], -0.454. Besides, the z-score was -4.48 (inactive) in test [2], -0.563 (inactive) in test [3], 0.0653 (inactive) in test [4] and -0.332 (inactive) in test [5].

Regarding `C#CCN([C@@H](Cc1ccccc1)C(=O)OC)[C@@H](/C=C/C1CC1)[C@H](O)Cc1ccccc1`, the composite z-score in test [1] is -0.476; in test [6], -0.676; in test [7], -0.157; with Torsin-1A (Homo sapiens) [8] it was 0.239; with Torsin-1A (Homo sapiens) [9], -0.211; in test [10], 0.314. Moreover, the z-score is -3.22 (inactive) in [2], 0.398 (inactive) in test [3], 1.67 (inactive) in test [4] and -0.0949 (inactive) in test [5].

As for `CC#CCO[Si](C#Cc1ccccc1)(C(C)C)C(C)C`, the composite z-score is -0.254 in test [1]; -1.07 in test [6]; -0.106 in test [7]; -1.43 with Torsin-1A (Homo sapiens) [8]; -0.811 with Torsin-1A (Homo sapiens) [9]; 0.12 in test [10]. For the same compound, the z-score was -1.35 (inactive) in [2], 0.687 (inactive) in [3], -0.985 (inactive) in test [4] and 0.852 (inactive) in [5].

Turning to `C=CC[C@@]1(C(=O)NCCCOC)N=C(c2ccc(OCCCO)cc2)O[C@@H]1c1ccccc1N=[N+]=[N-]`, the composite z-score in test [1] is 0.452; in test [6], 0.77; in test [7], 0.0713; with Torsin-1A (Homo sapiens) [8], -0.668; with Torsin-1A (Homo sapiens) [9], -0.112; in test [10], -0.388. The z-score was -2.67 (inactive) in test [2], -1.75 (inactive) in [3], -0.711 (inactive) in test [4] and -0.66 (inactive) in test [5].

In the case of `O=C1O[C@H](c2ccccc2)[C@H](c2ccccc2)N2[C@H]1[C@@H](C(=O)O)[C@]1(C(=O)Nc3ccc(C#CCCO)cc31)[C@H]2c1ccccc1OCCO`, the composite z-score is 0.248 in test [1]; -0.18 in test [6]; -0.0986 in [7]; -0.658 with Torsin-1A (Homo sapiens) [8]; -0.199 with Torsin-1A (Homo sapiens) [9]; 0.824 in [10]. Besides, the z-score in [2] is -0.873 (inactive); in [3], -0.352 (inactive); in test [4] it was -0.195 (inactive); in [5], 1.04 (inactive).

Consider `COc1cc(NN2C(C(O)c3cc(OC)c(OC)c(OC)c3)C=CC3C(=O)N(C)C(=O)C32)cc(OC)c1OC` (stereo not given), for which the composite z-score was -0.019 in test [1]; 0.853 in test [6]; -0.0336 in [7]; 0.434 with Torsin-1A (Homo sapiens) [8]; 0.459 with Torsin-1A (Homo sapiens) [9]; 0.0774 in test [10]. In addition, the z-score in [2] is -0.0088 (inactive); in test [3], -0.792 (inactive); in test [4], 0.243 (inactive); in test [5] it was 0.445 (inactive).

With `C[N+](C)(C)CCCCCCNC(=O)[C@@H]1C[C@@H]2C(=O)N3CCC[C@H]3C(=O)N2[C@@H]1c1ccc(O)cc1`, the composite z-score in test [1] is 0.311; in [6] it was -0.31; in test [7], -0.0762; with Torsin-1A (Homo sapiens) [8], 1.25; with Torsin-1A (Homo sapiens) [9] it was 1.15; in [10] it was 2.12. The z-score in test [2] is 0.143 (inactive); in [3] it was -0.573 (inactive); in [4] it was -0.663 (inactive); in [5] it was -0.62 (inactive).

For the compound `CC1=C2[C@@H](CCc3ccccc3)OB(O)C[C@@H]2[C@@H]2C(=O)N(C)C(=O)[C@@H]2C1`, the composite z-score is 0.318 in test [1]; -0.0498 in [6]; -0.252 in test [7]; -0.126 with Torsin-1A (Homo sapiens) [8]; 0.355 with Torsin-1A (Homo sapiens) [9]; 0.464 in test [10]. Also, the z-score is -0.239 (inactive) in [2], -0.294 (inactive) in test [3], -0.866 (inactive) in test [4] and 0.829 (inactive) in [5].

On to `COc1cc(NN2C(C(O)c3ccc(N(C)C)cc3)C=CC3C(=O)N(c4ccccc4)C(=O)C32)cc(OC)c1OC` (stereo not given), for which the composite z-score in [1] was 0.0759; in test [6] it was 0.535; in test [7] it was 0.242; with Torsin-1A (Homo sapiens) [8] it was -0.223; with Torsin-1A (Homo sapiens) [9], 0.419; in test [10] it was -0.254. Also, the z-score in [2] is -2.89 (inactive); in [3], -0.414 (inactive); in test [4] it was -0.136 (inactive); in [5], -0.259 (inactive).

In the case of `CCOC(=O)C[C@H]1[C@H](OC(=O)c2ccc(C(=O)c3ccccc3)cc2)[C@@H](NC(=O)c2ccc(-c3ccccc3)cc2)c2cc(OCCCO)ccc2N1C(=O)Cc1ccc(OC)cc1`, the composite z-score in test [1] is 0.0266; in test [6], 0.324; in test [7] it was 0.0569; in the test with Torsin-1A (Homo sapiens) [8] it was -0.0633; with Torsin-1A (Homo sapiens) [9] it was 0.022; in test [10], -0.235. Further, the z-score was 0.128 (inactive) in test [2], -0.271 (inactive) in [3], -0.0989 (inactive) in test [4] and -0.539 (inactive) in test [5].
